Results filed as inconclusive are left out. Calls follow the shape of the dose curve; as a rule, active = well fitted curve in either direction with a large enough effect (not every such curve was filed as active); inconclusive = small, poorly fitted or top-dose-only effect, or another doubt; inactive = flat fitted curve, though single readings scatter.
Assay: AP1 Signaling Pathway (AID 357)
Conditions: ME-180 (cervical carcinoma) AP-1-bla reporter, EGF-induced, beta-lactamase ratio, 5 h; at 17.2 µM (top of the series) unless noted
Outline: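 Read-out was the 460nm/530nm emission ratio (excitation 405nm) after CCF4 loading for 2.5 hours at room temperature. Cells carried an AP-1-driven beta-lactamase reporter, were stimulated with EC50 EGF plus compound for 5 hours, and AC50 values came from titrations.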
% is scaled to controls: 0 for no effect and ±100 for the full control effect.

Activity change, negative = inhibition, inactive:
Clc1ccc(-n2ncc3c(NCc4ccco4)ncnc32)cc1 -19.6%
COc1ccc(N2C(=O)CC(N(Cc3ccc(S(N)(=O)=O)cc3)C(C)=O)C2=O)cc1 (stereo unspecified) 5.04%
C/C(NC(=O)c1ccccc1F)=C1\C(=O)C[C@@H]2[C@H]1C2(C)C -12.1%
O=C(O)C1CC(=O)n2c(nc3ccccc32)S1 (stereo unspecified) -9.56%
CCOC(=O)N1CCN(C(=O)c2cn(CC)c3cc(N4CCN(C)CC4)c(F)cc3c2=O)CC1 8.43%
CCCSc1nc(O)c(C2OC(=O)c3c2ccc(OC)c3OC)c(=O)n1C (stereo unspecified) 17.4%
COc1ccc(C(=O)NCC(=O)n2nc(C)cc2C)cc1OC 6.38%
C=CCNc1nc(N2CCOCC2)c(C#N)c2c1CN(C)CC2 4.63%
COCCNc1nc2c(c(=O)n(Cc3ccc(OC)cc3)c(=O)n2C)n1C -10.1%
O=C1C=C(NCCNc2c(F)c(F)c(CO)c(F)c2F)CCC1 -0.699%
Cc1ccc(C(C)C)c(OCCNc2nc3c(c(=O)n(C)c(=O)n3C)n2C)c1 -0.712%
CCCCCCOC(=O)CCn1[nH]c(=O)c2ccccc2c1=O 13%
COc1ccc(-c2c3c([nH]c(=S)c2C#N)CCC3)cc1 22.9%
C=CCn1cnc2c(c1=O)c1nc3ccccc3nc1n2-c1ccc(C)cc1 -1.69%
Oc1oc(-c2ccccc2)nc1C=NCc1ccncc1 1.8%
CC1=C(C(=O)Nc2ccccc2)C(c2ccncc2)C(C#N)=C(SCC(=O)NC(C)C)N1 (stereo unspecified) -5.76%

Source: PubChem BioAssay (NCATS)
